The structures appear in SMILES notation. “And” between values parts separate entries of the source, which are not always exact repeats. Equal entries are not always repeated. Inconclusive results are not listed. A number with no mark means an inactive call. The source made the active and inactive calls. Unless noted, calls come from the whole dose curve; as a rule, active = well fitted curve in the direction sought with a large enough effect; inconclusive = small, poorly fitted or top-dose-only effect, or another doubt; inactive = no such curve, though single readings can be large; an effect the other way counts as inactive or inconclusive.

Test [1] is described as follows: qHTS for Inhibitors of Plasmodium falciparum (DD2) proliferation (AID 504314).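 Note: parasite DNA measured by SYBR Green fluorescence after red cell lysis; plate controls were DMSO vehicle for no effect and artemisinin wells for full effect.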 In a few lines:
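P. falciparum Dd2 is grown in erythrocytes with test compound for 72 h at 37C under 5% CO2. Growth is scored by SYBR Green I fluorescence after detergent lysis, relative to artemisinin (0.29 uM) and DMSO controls.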

The nature of test [2]: qHTS for Inhibitors of Plasmodium falciparum (7G8) proliferation (AID 504316). Note: nearly all actives have a fitted effect of over 65% in size. Note: potency is the fitted concentration of half-maximal effect. In a few lines:
(§1)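 Parasite growth measured as SYBR Green DNA fluorescence (ex 485, em 535 nm) after overnight lysis following 72 h culture at 37 °C, 0.3% parasitemia, 2.5% hematocrit. Values normalized against DMSO and 0.29 uM artemisinin controls, with plate-stack correction.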

Test [3] is described as follows: qHTS for Inhibitors of Plasmodium falciparum (HB3) proliferation (AID 504318).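 Note: 0% = DMSO vehicle and -100% = artemisinin control; nearly all actives have a fitted effect of over 60% in size.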 In a few lines: as §1
Test [4] is described as follows: qHTS for Inhibitors of Plasmodium falciparum (CP250) proliferation (AID 504320). Note: potency is the fitted concentration of half-maximal effect. In a few lines:
as §1

Test [5] addresses Atrial natriuretic peptide receptor 1 (Homo sapiens) (UniProt P16066). As to the kind of experiment: Natriuretic polypeptide receptor (hNpr1) antagonism - Pilot CMLD screen (AID 1347052; calls by dose curve;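 note: HEK293 cells with hNpr1 stimulated by hNppA peptide at 0.1 nM; cGMP level read as GloSensor luciferase luminescence after agonist stimulation; series mostly up to about 9.2 µM; % is set by controls: 0 for no effect and ±100 for the full control effect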).

Chain of Atrial natriuretic peptide receptor 1 (Homo sapiens) (P16066 whole entry, looked up): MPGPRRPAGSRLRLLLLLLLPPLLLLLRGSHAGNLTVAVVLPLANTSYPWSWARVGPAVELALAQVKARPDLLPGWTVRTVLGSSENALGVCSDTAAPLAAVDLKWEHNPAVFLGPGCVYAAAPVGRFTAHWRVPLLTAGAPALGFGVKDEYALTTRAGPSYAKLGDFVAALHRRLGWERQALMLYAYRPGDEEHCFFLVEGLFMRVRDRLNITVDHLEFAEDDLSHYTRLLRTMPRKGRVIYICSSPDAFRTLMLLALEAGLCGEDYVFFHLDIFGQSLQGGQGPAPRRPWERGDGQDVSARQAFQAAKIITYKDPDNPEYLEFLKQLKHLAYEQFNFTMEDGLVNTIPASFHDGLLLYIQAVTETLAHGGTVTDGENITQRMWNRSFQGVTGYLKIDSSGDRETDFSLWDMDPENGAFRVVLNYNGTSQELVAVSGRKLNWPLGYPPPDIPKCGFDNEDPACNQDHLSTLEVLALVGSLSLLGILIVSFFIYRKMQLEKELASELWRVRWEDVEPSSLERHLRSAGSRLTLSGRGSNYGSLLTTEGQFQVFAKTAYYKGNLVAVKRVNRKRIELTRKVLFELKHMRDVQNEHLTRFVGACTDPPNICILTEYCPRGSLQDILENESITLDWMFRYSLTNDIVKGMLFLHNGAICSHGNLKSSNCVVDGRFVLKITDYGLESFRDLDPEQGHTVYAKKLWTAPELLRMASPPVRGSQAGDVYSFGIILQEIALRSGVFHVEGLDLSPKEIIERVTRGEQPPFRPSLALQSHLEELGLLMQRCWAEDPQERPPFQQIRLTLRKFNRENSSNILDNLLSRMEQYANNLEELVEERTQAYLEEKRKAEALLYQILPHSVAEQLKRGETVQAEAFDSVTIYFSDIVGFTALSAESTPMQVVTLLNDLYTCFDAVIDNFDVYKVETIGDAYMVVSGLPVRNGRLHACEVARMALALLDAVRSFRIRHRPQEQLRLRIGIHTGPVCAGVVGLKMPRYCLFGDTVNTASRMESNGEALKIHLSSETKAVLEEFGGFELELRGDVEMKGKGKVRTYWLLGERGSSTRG

Consider `COC(=O)CC=C1c2ccccc2[C@@H](OC)[C@@H]1C`, for which the Potency result in test [1], in test [2], in test [3], in test [4] and in test [5] was “inactive” in each case.
Turning to `COC1(C#C[C@@H]2C=C[C@H](OC(C)=O)[C@@H](COC(C)=O)O2)CCCCC1`, the Potency result in test [1], in test [2], in test [4] and in test [5] was “inactive” throughout.
For `COC(=O)[C@@H]1[C@@H](c2cccc(C(F)(F)F)c2)NC(=O)N(Cc2ccccc2)[C@@H]1C`, the Potency result in test [1], in test [2], in test [4] and in test [5] was “inactive” in each case.
Turning to `CCN1C(=NCc2ccc(OC)cc2)N[C@@H](CCc2ccccc2)[C@H](C(=O)NCc2ccc(OC)cc2)[C@H]1C`, the Potency entry in test [1], in test [2], in test [4] and in test [5] was “inactive” in each case.
As to `CC(CCN1CCc2nc(-c3ccccc3)c(-c3ccccc3)cc2C1)=NOC[C@@H](O)[C@H]1O[C@@H]2OC(C)(C)O[C@H]2[C@@H]1O`, the Potency result in test [1], in test [4] and in test [5] was “inactive” each time. Also, the Potency in test [2] was 1900 nM (active).
For the molecule `COC(=O)CCCC1=CC2=CC(=O)C(C)(OC(=O)c3cccs3)C(=O)C2=CN1CCc1c[nH]c2ccccc12` (configuration not stated), the Potency entry in test [1], in test [2], in test [4] and in test [5] was “inactive” throughout.
With `CC1=C[C@@H](COCc2ccccc2)O[C@@]2(C1)C(=O)N(Cc1ccc(Br)cc1)c1ccccc12`, the Potency result in test [1], in test [2], in test [4] and in test [5] was “inactive” each time.
Regarding `CCC(=O)OC1(C)C(=O)C=C2C=C(c3ccsc3)OC=C2C1=O` (configuration not stated), the Potency result in test [1], in test [2], in test [3], in test [4] and in test [5] was “inactive” each time.
For `O=C1OC2(CCCCC2)CC2=C1[C@H]1O[C@](c3ccsc3)(Cc3ccccc31)O2`, the Potency result in test [1], in test [2], in test [4] and in test [5] was “inactive” throughout.
With `COc1ccc2ccccc2c1-c1c(OC)ccc2ccccc12`, the Potency entry in test [1], in test [2], in test [3], in test [4] and in test [5] was “inactive” in each case.
As for `C=C(C)C(=O)OC[C@H]1CN2[C@H](c3ccc(Br)cc3)[C@H](C)CC[C@H]2C(=O)O1`, the Potency entry in test [1], in test [2] and in test [5] was “inactive” each time. Moreover, in test [4], the Potency is 1510 nM (active).
Consider `COc1cccc([C@@H]2Oc3ccc(Br)cc3C(=O)[C@@H]2OC(=O)N[C@H]2CCCc3ccccc32)c1`, for which the Potency entry in test [1], in test [2], in test [4] and in test [5] was “inactive” each time.
`O[C@@H]1CO[C@@H](C=Cc2ccccc2)[C@H]1OCc1cccc(Br)c1`: the Potency entry in test [1], in test [2], in test [3], in test [4] and in test [5] was “inactive” each time.
For `C=CCC12OC3(OC)CC1[C@H](C)[C@@H](c1ccccc1)C2[C@]3(O)CC=C` (some centres not stated), the Potency entry in test [1], in test [2], in test [3], in test [4] and in test [5] was “inactive” throughout.
With `C=CC[C@@]1(c2ccc(Br)cc2OC)Oc2ccccc2-c2nccnc21`, the Potency result in test [1], in test [2], in test [4] and in test [5] was “inactive” in each case.
For `CCCC[C@]12Cc3c(ccc4ccccc34)[C@H](O1)c1c(cc(C)oc1=O)O2`, the Potency entry in test [1], in test [2], in test [3], in test [4] and in test [5] was “inactive” in each case.
As for `C=CCN1C(=O)[C@@]2(CC(C)=CC[C@@H](C)O2)c2c(Br)cccc21`, the Potency entry in test [1], in test [2], in test [4] and in test [5] was “inactive” each time.
With `CCOC(=O)NN=C1C[C@@H](O)[C@@H](O)[C@@H]2[C@H]3C(=O)N(Cc4ccc5c(c4)OCO5)C(=O)[C@@H]3CC[C@H]12`, the Potency entry in test [1], in test [2], in test [3], in test [4] and in test [5] was “inactive” in each case.
As to `CC(C)OCCCN1C=C2C(=O)C(C)(OC(=O)C3CCCC3)C(=O)C=C2C=C1c1ccsc1` (configuration not stated), the activity, negative = inhibition in test [1] was -2.66% [at 1.12 µM]. In addition, the Potency entry in test [2], in test [4] and in test [5] was “inactive” in each case.
Turning to `CC(=O)OC[C@H]1O[C@@H](ON=C2C[C@@H](O)[C@@H](O)[C@@H]3[C@H]4C(=O)N(C5CCCCC5)C(=O)[C@@H]4CC[C@@H]23)[C@H](OC(C)=O)[C@@H](OC(C)=O)[C@H]1OC(C)=O`, the Potency result in test [1], in test [2], in test [4] and in test [5] was “inactive” each time.
On to `CCCCc1cc2c(cn1)=C(OC(=O)c1cnc3ccccc3n1)C(C)(OC(=O)CC)C(=O)C=2` (configuration not stated), for which the activity, negative = inhibition in test [1] is 2.28% [at 1.12 µM]. For the same molecule, the Potency in test [2] is 1690 nM (active). Moreover, the Potency result in test [4] and in test [5] was “inactive” throughout.
In the case of `COC(=O)[C@@]1(C=C2c3ccc(F)cc3[C@@H](OC)[C@@H]2C)[C@@H]2C=CC[C@@H]21`, the Potency entry in test [1], in test [2], in test [4] and in test [5] was “inactive” throughout.
As for `CC#CCN1C(=O)NC(c2ccccc2)C(C(=O)OCC)=C1c1ccccc1` (configuration not stated), the Potency result in test [1], in test [2], in test [3], in test [4] and in test [5] was “inactive” each time.
For the molecule `COC(=O)[C@H]1[C@H](CCc2ccccc2)NC(=O)N(Cc2ccccc2)[C@H]1C`, the Potency result in test [1], in test [2], in test [3], in test [4] and in test [5] was “inactive” throughout.
On to `COC(=O)C[C@H]1c2ccccc2C2=C(C[C@@H](C)[C@H]3C(=O)N(c4ccccc4)C(=O)[C@@H]23)N1C(=O)OC`, for which, in test [1], the activity, negative = inhibition was 2.35% [at 1.12 µM] and 0.352% [at 1.12 µM]. For the same molecule, the Potency entry in test [2], in test [3], in test [4] and in test [5] was “inactive” each time.
With `CCOC(=O)C1=C(CCl)NC(=O)N(C(C)=O)C1c1ccccc1` (configuration not stated), the Potency result in test [1], in test [2], in test [4] and in test [5] was “inactive” each time.
Take `COCC=CC1=CC2=CC(=O)C(C)(OC(=O)c3cnc4ccccc4n3)C(=O)C2=CN1Cc1ccc(OC)cc1` (configuration not stated): the Potency entry in test [1], in test [2], in test [4] and in test [5] was “inactive” each time.
Regarding `Cc1ccc(S(=O)(=O)OC[C@@H]2CN3[C@H](c4ccc(Br)cc4)[C@H](C)CC[C@H]3C(=O)O2)cc1`, the Potency entry in test [1], in test [2], in test [3], in test [4] and in test [5] was “inactive” throughout.
Turning to `CCOC(=O)CCN1C(=O)[C@@H]2[C@H]3[C@H](O)[C@H](O)CC(=NNC(=O)OCc4ccc(OC)cc4)[C@@H]3CC[C@H]2C1=O`, the Potency result in test [1], in test [2], in test [4] and in test [5] was “inactive” throughout.

(Values after PubChem BioAssay (NCATS).)
